Assay outcomes (PubChem)
Six1-Eya2 blk: qHTS Assay for Inhibitors of the Six1/Eya2 Interaction; Homeobox protein SIX1 (Homo sapiens) + Protein phosphatase EYA2 (Homo sapiens), …; AlphaScreen GST-Six1/His-Eya2 binding, biochemical; hits give low values; activity change, % (concentration not given with the values); actives 0.56% (n = 360,000); in the data active means activity change below about -65%; inconclusive means mostly about -30% to -63%
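AlphaScreen with GST-Six1 and His-Eya2 (5X mix: 250 nM and 500 nM), glutathione donor and nickel acceptor beads; buffer 50 mM Tris pH 8.0, 300 mM NaCl, 1 mM TCEP; 1 h at 37 C in the dark.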
CtBP-E1A inh: qHTS Assay for Inhibitors of the CtBP/E1A Interaction; CtBP / adenovirus E1A interaction (AlphaScreen); AlphaScreen GST-E1A/His-CtBP binding, 1536-well; hits give low values; activity change, % (no concentration beside the values); actives 0.49% (n = 340,000); AID 651724, 2012; in the data active means activity change below about -65%; inconclusive means mostly about -30% to -63%
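Steps: dispense buffer (Tris pH 8.0, NaCl 300 mM, TCEP 1 mM, BSA, Tween 20); add 5X protein mix (GST-E1A, His-CtBP, 125 nM each); pin 23 nL compound; 2 h at 37 °C, dark; add 5X beads (50 ug/mL); 1 h; read.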
DT40 TDP1 no CPT: qHTS for Inhibitors of human tyrosyl-DNA phosphodiesterase 1 (TDP1): qHTS in cells in absence of CPT. AID 686978, 2013. actives 15% (n = 420,000). DT40 Tdp1-/- hTDP1 cells, no CPT, ATP luminescence, 48 h. Potency, µM (highest dose often 46.2 µM), for inactives: top-dose activity change, negative = growth inhibition, hits mostly inhibitors; further: potency means the concentration at half of the fitted maximal effect; nearly all actives have a fitted effect of over 55% in size
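Readout: luminescence from CellTiter-Glo after 30 min in the dark at RT. Cells: DT40 Tdp1-/- with stable hTDP1, 400/well. Exposure: compounds alone, ≥48 hr, 37 °C.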
DT40 TDP1 CPT: qHTS for Inhibitors of human tyrosyl-DNA phosphodiesterase 1 (TDP1): qHTS in cells in presence of CPT. Potency, µM (doses to about 46.2 µM), for the others: at the top dose activity change, negative = growth inhibition, usual class: inhibitors. chicken DT40 Tdp1-/-;hTDP1 cells + 20 nM CPT, ATP luminescence, 48 h. actives 12% (n = 420,000). AID 686979, 2013; further: potency means the concentration at half of the fitted maximal effect; nearly all actives have a fitted effect of over 55% in size
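Chicken DT40 Tdp1-/- cells stably complemented with human TDP1 were seeded at 400 cells/well in medium containing 20 nM camptothecin, exposed to pin-transferred compounds, and grown at 37 °C for at least 48 hr. Viability was read as ATP luminescence.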
IL-1B inflam inh: qHTS for Inhibitors of Inflammasome Signaling: IL-1-beta AlphaLISA Primary Screen. THP-1 LPS/ATP IL-1B secretion, AlphaLISA, 16 h; hits give low values. activity change, % at 57.5 µM. actives 4.7% (n = 360,000). AID 743279, 2014; in the data active means activity change below about -50%; inconclusive means mostly about -30% to -49%
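THP-1 cells pretreated 1 hr with compounds (up to 57.5 uM final), then stimulated with LPS (250 ng/mL final) plus ATP (1.25 mM final); secreted IL-1B measured by AlphaLISA after 16 hr, decreased signal indicating inhibition.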
TDP1 block: qHTS Assay for Inhibitors of Tyrosyl-DNA Phosphodiesterase (TDP1). Tyrosyl-DNA phosphodiesterase 1 (Homo sapiens), Q9NUW8. recombinant TDP1, AlphaScreen DNA substrate cleavage. Potency, µM (top dose mostly 130 µM), for the others: at the highest dose activity change, negative = inhibition, usual class: inhibitors. actives 0.28% (n = 350,000); further: potency means the concentration at half of the fitted maximal effect; nearly all actives have a fitted effect of over 40% in size
Target sequence (Q9NUW8 whole entry, looked up): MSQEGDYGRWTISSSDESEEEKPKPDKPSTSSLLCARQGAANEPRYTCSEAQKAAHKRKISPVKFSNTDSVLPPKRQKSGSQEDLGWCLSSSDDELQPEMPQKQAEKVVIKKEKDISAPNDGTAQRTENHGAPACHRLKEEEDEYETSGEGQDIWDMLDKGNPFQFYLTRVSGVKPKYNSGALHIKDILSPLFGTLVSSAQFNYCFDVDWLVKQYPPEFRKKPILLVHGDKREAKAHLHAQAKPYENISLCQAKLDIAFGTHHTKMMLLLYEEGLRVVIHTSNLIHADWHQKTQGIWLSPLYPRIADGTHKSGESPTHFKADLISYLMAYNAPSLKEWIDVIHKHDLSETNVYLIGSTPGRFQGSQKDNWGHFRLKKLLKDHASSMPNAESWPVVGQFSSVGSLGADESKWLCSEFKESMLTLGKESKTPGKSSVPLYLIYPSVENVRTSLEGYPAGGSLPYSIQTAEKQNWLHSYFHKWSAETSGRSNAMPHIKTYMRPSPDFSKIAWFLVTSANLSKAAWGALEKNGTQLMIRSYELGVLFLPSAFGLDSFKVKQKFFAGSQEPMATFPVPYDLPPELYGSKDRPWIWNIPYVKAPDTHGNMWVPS
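Recombinant human Tdp1 (E. coli-expressed, 1 nM final) preincubated with compounds 15 min at room temperature, then 5'-biotin/3'-phosphotyrosine-FITC DNA substrate (15 nM final) added for 5 min. AlphaScreen beads (10 ug/ml final) added 10 min; cleavage lowers signal.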
Starred values were filed as active, the others as inactive; ? = inconclusive; nt = no result given; [ ] = another dose, or the depositor's remark. Hits are enriched below; roughly 18% of the tested compounds scored in any of these assays. Unless noted, the call rests on the fitted dose curve; in most records, active means well fitted curve in the direction sought with a large enough effect; inconclusive means small, poorly fitted or top-dose-only effect, or another doubt; inactive means no such curve, though single readings can be large; an effect the other way counts as inactive or inconclusive. On the % scale 0 is the no-effect control and ±100 the full control effect.

SMILES	Six1-Eya2 blk	CtBP-E1A inh	DT40 TDP1 no CPT	DT40 TDP1 CPT	IL-1B inflam inh	TDP1 block
O=S(=O)(NNc1cccc(Cl)n1)c1ccc(Cl)cc1	-10.6	-16.5	-1.6%	-22.7%	26.0	0.6%
Cc1ccc(NC(=O)CCNC(=O)c2ccccc2Cl)cc1S(=O)(=O)N1CCCCCC1	2.4	nt	?	?	-13.3	0.1%
COc1ccccc1NC(=O)COC(=O)[C@@H]1CCCN1C(=O)c1cccs1	-3.2	-5.4	-6.4%	-15.0%	16.7	4.5%
N#CC(C#N)=C(Nc1ccc(F)cc1)SCc1cccc(F)c1	2.9	0.8	2.59µM*	2.59µM*	?	2.6%
CCN(CC)C(=O)c1cccc(-c2csc(C(O)c3ccc(F)cc3)n2)c1 (stereo unspecified)	1.2	3.0	?	14.6µM*	11.4	nt
NC(=O)CSc1nnc(-c2cccc(S(=O)(=O)N3CCOCC3)c2)n1C1CCCCCC1	-4.3	2.1	7.31µM*	5.8µM*	0.0	-0.7%
CCOc1ccc(N=Cc2c(C)[nH]n(-c3nc4ccccc4[nH]3)c2=O)cc1	0.4	4.2	9.2µM*	10.3µM*	18.3	50.1µM*
O=C(Nc1ccc(Cl)cc1)N(Cc1nc2ccccc2c(=O)[nH]1)Cc1cccs1	-3.4	4.9	20.6µM*	?	?	4.2%
COc1ccc2nc(NC(=O)CSCc3c(C)noc3C)sc2c1	-10.2	-8.0	?	?	-3.1	nt
O=c1cc2c(nn1Cc1cccc(Cl)c1)-c1ccccc1CC2	0.6	8.3	?	-27.5%	0.0	-3.9%
Cc1ccc(Cn2c(C(C)Nc3nc(-c4ccc(Cl)cc4)cs3)nc3cc(C(=O)NCCCO)ccc32)cc1 (stereo unspecified)	-8.3	-3.3	8.2µM*	10.3µM*	30.2	nt
C/C(=N/O)c1ccc2c(c1)OCCOCCOc1cc(/C(C)=N/O)ccc1OCCOCCO2	0.3	0.5	16.4µM*	?	-19.4	6.7%
O=C(CCCn1c(=O)[nH]c2ccc(Br)cc2c1=O)N1CCN(c2cccc(Cl)c2)CC1	nt	nt	8.2µM*	14.6µM*	nt	0.0%
O=C(NCc1ccc2c(c1)OCO2)c1cccc(S(=O)(=O)N2CCOCC2)c1	0.0	-0.1	-21.0%	3.2%	0.0	2.3%
CCc1ccc(CNC(=O)c2ccc(NC(=O)C3=CSCCO3)cc2)cc1	-3.1	-1.0	-2.4%	-1.6%	-11.0	0.3%
COc1ccc(CC(=O)Nc2c(C(=O)N3CCN(c4ncccn4)CC3)oc3ccccc23)cc1	-2.3	2.8	-19.5%	-1.2%	-16.8	3.1%
COCCCn1c(=O)/c(=C\c2ccccc2OC(F)F)s/c1=C(/C#N)C(=O)NC(C)C	0.3	8.4	-9.2%	-21.1%	14.0	5.4%
CC1(C(=O)Nc2cccc3c2CCCC3)CCN1C(=O)CCC1CCCC1 (stereo unspecified)	-0.3	1.5	?	20.6µM*	15.3	nt
Cc1cccc(CN2CCC(N3CC(C)OC(C)C3)CC2)c1 (stereo unspecified)	6.1	1.7	8.1%	16.7%	-1.2	nt
CCOc1ccccc1NS(=O)(=O)c1c(-c2ccc(C)cc2)csc1C(=O)OC	nt	nt	16.4µM*	?	nt	4.5%
FC(F)(F)C(F)(F)C(F)(F)c1nc2nc(Cl)c(Cl)nc2[nH]1	-21.4	-12.4	16.4µM*	?	26.7	nt
CC1CCCN(C(=O)c2ccc(CSc3nc4ccncc4n3Cc3ccccc3)cc2)C1 (stereo unspecified)	nt	nt	23.1µM*	16.4µM*	nt	1.0%
C=CCNS(=O)(=O)c1sccc1/C=N/O	5.7	2.1	-11.6%	-24.6%	9.2	0.0%
CC[N+]1(CC)CC2=Cc3c(ccc4ccccc34)C(C)C2C1 (stereo unspecified)	-1.8	-0.8	13µM*	5.8µM*	-15.9	4.8%
NS(=O)(=O)c1ccc(CCNC(=O)CN2C(=O)NC(c3ccccc3)(c3ccccc3)C2=O)cc1	1.8	7.5	-15.2%	0.5%	23.3	-0.8%
SMILES	Six1-Eya2 blk	CtBP-E1A inh	DT40 TDP1 no CPT	DT40 TDP1 CPT	IL-1B inflam inh	TDP1 block
O=C(CCl)N1CCN(S(=O)(=O)c2ccc3ccccc3c2)CC1	5.8	5.3	5.8µM*	3.26µM*	-99.5*	14.6%
COc1ccc(OC)c(-c2nnc3n(CCc4ccccc4)c(=O)c4ccccc4n23)c1	nt	nt	16.4µM*	8.2µM*	nt	8.6%
CC(=O)Nc1cccc(C(=O)OCC(=O)c2ccc(S(=O)(=O)N3CCCCC3)cc2)c1	-1.5	-1.4	-16.0%	?	0.0	0.1%
CC(C)C(=O)N1CCN(c2ccccc2NC(=O)c2cccc3ccccc23)CC1	-5.4	-9.9	16.4µM*	?	14.6	nt
CC1CCN(CCCCOc2ccc(F)cc2)CC1	1.7	3.0	-0.7%	8.5%	14.8	nt
O=C(c1ccc(CSc2nc3ccncc3[nH]2)cc1)N1CCN(c2cccc(Cl)c2)CC1	-22.8	-29.1	7.31µM*	9.2µM*	?	2.6%
O=C(c1ccc(Cl)c(S(=O)(=O)N2CCOCC2)c1)N1CCOCC1	18.2	-15.9	-11.1%	0.4%	21.2	9.0%[0.0935 µM]
O=[N+]([O-])c1ccc(NN=Cc2cccc(O)c2)nc1	-4.3	-6.7	?	23.1µM*	35.4	nt
Cc1ccc(S(=O)(=O)Nc2ccc(N3CCOCC3)cc2)cc1	-0.4	3.8	-3.3%	-16.1%	11.7	2.3%
CCN1CCN(C(=O)c2cnn(-c3cccc(Cl)c3)c2C2CCN(C(=O)OC(C)(C)C)CC2)CC1	nt	nt	?	-23.4%	nt	5.3%
CC(C)OCCCN1C(=O)c2[nH]nc(-c3ccccc3O)c2C1c1cccc(Cl)c1 (stereo unspecified)	-6.5	1.1	23.1µM*	18.4µM*	?	5.2%
CSc1ncccc1C(=O)N(C)CC(=O)Nc1ccc(Cl)c(C(F)(F)F)c1	0.7	7.3	?	?	-2.1	3.4%
Cc1ccc(Cl)cc1N1CCN(C(=O)CCSCc2ccccc2F)CC1	nt	nt	23.1µM*	?	nt	13.0%
CC(C)CC(=NNC(=O)c1ccncc1)c1cc(Cl)ccc1O	0.0	-22.3	2.59µM*	3.66µM*	63.5	nt
Fc1ccc(Nc2ccnc(C(F)(F)F)c2)cc1	-2.2	-0.4	-9.9%	?	-4.2	nt
CCc1ccc(-n2nc3cc(C)c(N)cc3n2)cc1	7.5	nt	-2.1%	9.4%	17.8	1.7%
CCN(CC)c1ccc(NC(=O)Cn2cc3c(n2)CCC(C)C3)c(C)c1 (stereo unspecified)	-29.7	-22.2	?	-2.2%	15.6	3.3%
COC(=O)c1c(NC(=O)Cc2coc3ccc(C)cc23)sc2c1CCC2	nt	nt	?	?	nt	4.9%
CC(=O)Nc1ccc(NC(=O)C2(C)Cc3c(-c4cccc(NC(C)=O)c4)ccnc3O2)cc1 (stereo unspecified)	-2.7	0.7	12.3%	12.8%	-2.7	nt
CC1CCCCN1C(=O)Cn1cnc2cc([N+](=O)[O-])ccc2c1=O (stereo unspecified)	4.2	-2.2	18.4µM*	14.6µM*	65.9	1.2%
Cc1cccc(NC(=O)CSc2nnc(-c3cc(C)n(-c4ccccc4)c3C)o2)c1C	-15.3	-20.4	?	-8.4%	-79.8*	4.2%
CN(C)c1ccc(NS(=O)(=O)c2cccc(Cl)c2)cc1	-16.9	-9.9	10.3µM*	-16.4%	-8.5	10.3%
